Source: PubChem BioAssay (several laboratories)
PvdQ acylase = P. aeruginosa PvdQ acylase inhibitors, primary screen, biochemical, fluorescence, plate reader and imaging, single point; PvdQ acylase [Pseudomonas aeruginosa LESB58]; inhibition, % at 10 µM; purified PvdQ acylase; actives 0.063% (n = 340,000); in the data active = inhibition above about 30%, passing the limit was not always enough;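 note: 0% = vehicle neutral wells and 100% = reference inhibitor wells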
GASC-1 inh = inhibitors of GASC-1 histone demethylase, primary screen, biochemical, fluorescence, DELFIA europium; AID 2099, 2009; inhibition, % at 2.35 µM; actives 0.069% (n = 330,000); Lysine-specific demethylase 4C (Homo sapiens), Q9H3R0; GST-JMJD2C(1-420) H3K9me3 demethylation;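 active = more than half of a compound's replicate wells show inhibition beyond 50%, single wells judged on their own value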;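 note: signal counts dimethyl H3K9 product captured on neutravidin plate; 0% = median of DMSO wells and 100% = 0.3 times that DMSO median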
HDAC3 inhib = HDAC3 deacetylase inhibitors, primary screen, biochemical, fluorescence, cell-free homogeneous; AID 2718, 2010; actives 0.15% (n = 320,000); recombinant HDAC3, fluorogenic peptide/trypsin coupled; inhibition, % at 8.3 µM; in the data active = inhibition above about 26%, passing the limit was not always enough
PHOSPHO1 block = PubChem AID 1565. Phosphoethanolamine/phosphocholine phosphatase (Homo sapiens), Q8TCT1. recombinant PHOSPHO1, absorbance phosphatase assay. inhibition, % at 13.3 µM. actives 1.1% (n = 290,000); in the data active = inhibition above about 60%
Mot1-301 SUMO = yeast Mot1-301 growth rescue at high temperature, primary screen, SUMOylation pathway inhibitor project, S. cerevisiae, ATP luminescence, 38.5C | S. cerevisiae Mot1-301 growth rescue; percent above DMSO median, 100 means doubled | growth rescue, % at 18.8 µM | actives 1% (n = 320,000) | AID 2716, 2010;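 active = every valid replicate shows activation above 250% relative to neutral control wells; inactive = the rest, any valid replicate at or below 250%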;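 note: OY570 slx delta 5 strain wells were the positive control but not used for scaling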
pCIP destab = p/CIP-EGFP fusion destabilizers, primary screen, fluorescence, F442A cells. Q05BA5. actives 0.01% (n = 290,000). 16 h. decrease of EGFP signal, % at 10 µM;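 active = EGFP signal decrease of at least 30% at 10 µM or well 3 SD below plate mean, unless failing retest; inactive = the rest, including hits failing retest or dose response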
The depositor's hits bear a star; ? = inconclusive; . = no result given. Sampled rows, rich in hits. Any-hit rate of the full collection: about 2.2%.

SMILES	PvdQ acylase	GASC-1 inh	HDAC3 inhib	PHOSPHO1 block	Mot1-301 SUMO	pCIP destab
COc1ccc(OCC(=O)OCC(=O)NC2CC2)cc1	-9	5	4	.	-10	.
CC(C)(C)OC(=O)N(CCc1ccccc1)Cc1ccccc1OCc1ccc(NC(=O)C2CCCC2)cc1	-3	.	.	.	.	.
O=C(CSc1ccc2nnc(-c3cccnc3)n2n1)Nc1ccccc1C(F)(F)F	-16	3	.	43	298*	-3
CSc1nc(=S)n(-c2cc(C)ccc2C)c(C)c1C(C)=O	4	-2	-1	20	-19	2
O=C(OCc1nc2ccccc2s1)c1ccco1	46*	-9	-1	9	5	13
CC(=O)c1ccc(S(=O)(=O)N2CCN(C(C)C(=O)N(C)Cc3ccccc3)CC2)cc1 (centres undefined)	-16	3	0	.	16	.
NS(=O)(=O)c1ccc(CCNC(=O)CN2CCN(c3cccc(Cl)c3)CC2)cc1	-13	-2	2	12	8	7
COc1ccc(OC)c(C(C(=O)NC2CCCCC2)N(Cc2ccco2)C(=O)c2ccccn2)c1 (centres undefined)	8	13	0	2	4	0
CCN1CCN(C(=O)c2ccc3c(c2)N(Cc2ccccc2F)C(=O)c2ccccc2S3(=O)=O)CC1	4	1	.	14	.	-7
COc1ccc(CN2CCSCC2)c(C)c1C	12	2	-6	25	6	-17
COC(=O)c1ccc(/C=C(\C#N)c2ccccn2)cc1	71*	6	.	5	177	3
Cc1ccc(N(CC(=O)Nc2cc(Cl)ccc2Oc2ccccc2)S(C)(=O)=O)cc1C	-10	1	27*	2	-6	-6
CCOC(=O)c1cc2c(s1)-c1c(C)cccc1OC2	68*	-2	-18	-9	1	2
COc1ccc(NC(=O)C2C3C=CC(C3)C2C(=O)O)cc1 (centres undefined)	-15	4	-2	24	0	-12
CCC(O)(CC)C(=O)N/N=C/c1cc(Br)cc(Br)c1O	-20	3	-5	-1	494*	1
CCc1cc(=O)oc2c(C)c(OC(C)C(=O)NCCCn3ccnc3)ccc12 (centres undefined)	-11	16	-4	46	-3	-4
CCc1c(C)c2ccc(OCC(=O)N(C)C)c(C)c2oc1=O	-17	7	-56	-17	177	-8
CCOC(=O)N1CCC(NC(=O)CC2C(=O)NCCN2Cc2ccccc2F)CC1 (centres undefined)	-11	1	-3	24	-2	4
Cc1ccc(-c2nnc(SCC#CCOC(=O)c3ccco3)o2)cc1	3	2	3	14	11	12
COc1cc(-c2nnc3sc(Cc4ccccc4)nn23)cc(OC)c1OC	9	2	-2	70*	304	-17
COc1cc(/C=N/NS(=O)(=O)c2ccc(C)cc2)ccc1OCc1cccc(C(=O)O)c1	-6	13	0	17	733*	-1
COc1ccc(OC)c(NS(=O)(=O)c2ccc(NC(C)=O)cc2)c1	-10	8	-16	2	273*	-3
Cc1ccc(Nc2nc(C)cs2)cc1	0	-1	1	65*	15	-13
O=C(O)c1ccc2nc(-c3ccccc3)c(-c3ccccc3)nc2c1	-2	1	-3	-12	5	-2
CC(OC(=O)CCCNC(=O)c1ccc(Cl)cc1)C(=O)N(C)Cc1ccccc1 (centres undefined)	-9	-1	-8	.	88	3
SMILES	PvdQ acylase	GASC-1 inh	HDAC3 inhib	PHOSPHO1 block	Mot1-301 SUMO	pCIP destab
CCC(=O)C1CCCN(C(=O)c2ccc(OC3CCN(C(=O)CCOC)CC3)cc2)C1 (centres undefined)	-11	-5	0	56	1	-1
COc1ccc(C(=O)CSc2nnc(CNC(=O)c3ccc(OC)c(OC)c3)n2C)cc1	2	0	5	-7	.	-9
O=C(COC(=O)c1c(F)cccc1F)Nc1ccc2[nH]c(=O)[nH]c2c1	-4	-15	0	-23	76	25
COc1ccc(OC)c(-n2c(-c3ccccc3)n[nH]c2=S)c1	-16	-8	0	102*	-13	4
N#CCCn1cc(C=C(C#N)C#N)c(-c2ccc(Cl)cc2)n1	7	1	-3	60*	-32	-20
CC(=O)Nc1cccc(C(=O)Nc2cccnc2)c1	-11	-7	10	8	416	7
O=C(COc1ccc(Cl)cc1Cl)NNC(=S)Nc1ccc(F)cc1	6	2	-11	71*	-13	-3
COc1ccccc1C(C[N+](=O)[O-])c1c(N)n(C)c(=O)n(C)c1=O (centres undefined)	.	-1	2	23	594*	4
CN(CCc1ccccn1)C(=O)CCC1CCCN(C(=O)c2cscn2)C1 (centres undefined)	-4	3	1	11	13	-1
O=C(O)c1cccc(Nc2ncnc3sccc23)c1	14	14	4	29	-17	-1
CCN(CC(=O)Nc1cc(Cl)ccc1C)C(=O)c1ccc(=O)n(Cc2ccccc2)n1	-11	-5	-2	62*	2	-14
CCN(C(=O)COC(=O)c1ccccc1NC(=O)c1ccco1)C1CCS(=O)(=O)C1 (centres undefined)	-13	0	-2	2	418*	15
Cc1c(Cc2ccccc2)c(=O)n2c([nH]c3ccccc32)c1C#N	-3	0	-3	24	25	-21
COc1ccc(C)cc1S(=O)(=O)N(C)CC(=O)NCc1ccccn1	0	-7	4	-15	192	-13
O=C(c1ccco1)N1N=C(c2cccs2)CC1c1cc([N+](=O)[O-])ccc1O (centres undefined)	-7	-4	3	61*	370	-7
O=C(c1ccccc1)c1ccc(OCCCCN2CCCCC2)cc1	-8	3	0	6	4	-5
O=C(CN1C(=O)NC2(CCCc3ccccc32)C1=O)c1ccc(Br)cc1 (centres undefined)	-1	7	?	.	322	.
COc1cc(C(=O)Nc2nc(C)c(Cc3ccc4c(c3)OCO4)s2)cc(OC)c1OC	-11	-30	17	74*	13	-4
CC(C)COC(=O)c1ccc2c(c1O)C(=O)c1ccccc1C2=O	3	1	8	80*	11	-4
O=C(CSC1=NCCS1)c1ccc(Cl)cc1	-10	3	72*	-115	-8	6
CNCc1nc2ccccc2[nH]1	3	-22	-4	28	-1	11
C/C(=N\NC(N)=S)C1=CCC2C3CC[C@H]4CC(O)CC[C@]4(C)C3CC[C@]12C (some centres undefined)	12	-6	-4	1	348*	-15
COCCn1c(SCCN2CCOCC2)nc2c1c(=O)[nH]c(=O)n2C	-6	5	1	63*	-18	-22
